FMDV antiviral: foot and mouth disease virus antiviral activity; Potency, µM (highest dose often 57.9 µM), inactives show at the top dose activity change, negative = inhibition, actives largely listed as inhibitors; hit rate 1.2% among 410,000; FMDV antiviral cell-based qHTS; calls by dose curve; tested in HEK293T cells; further: read-out not given here; potency means the concentration at half of the fitted maximal effect; on the % scale 0 is the no-effect control and ±100 the full control effect; nearly all actives have a fitted effect of over 45% in size
Shiga inhibitor: inhibitors of Shiga toxin in Vero cells; Vero cells, Shiga toxin protein synthesis inhibition reporter; inhibition, % at 38.7 µM; hit rate 9.2% among 290,000; in the data active means inhibition mostly above about 28%, no sharp cut-off; inactive means mostly below about 43%; further: 0% is about no effect
Cycloheximide cs: counter-screen for Shiga toxin inhibitors: cycloheximide protein synthesis inhibition; cell reporter, cycloheximide protein synthesis inhibition counterscreen; max response, %; hit rate 12% among 300,000; in the data active means max response mostly above about 13%, no sharp cut-off; inactive means mostly below about 14%; further: read at 38.3 µM for the half of the compounds with a filed dose; 0% is about no effect
Sm TGR inh: inhibitors of Schistosoma mansoni thioredoxin glutathione reductase | Q962Y6 | purified TGR, DTNB reduction, TNB absorbance 405 nm | Potency, µM (series often up to 114 µM), for the others: at the top dose activity change, negative = inhibition, actives largely listed as inhibitors | hit rate 3% among 360,000; active means well fitted inhibition curve with a large enough effect; inconclusive means small, poorly fitted or top-dose-only effect; inactive means no such curve, though single readings can be large or run the other way; further: potency means the concentration at half of the fitted maximal effect; on the % scale 0 is the no-effect control and ±100 the full control effect; nearly all actives have a fitted effect of over 60% in size
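First, TGR (20 nM dispensed) and NADPH were mixed with compound. Second, a 15 min room-temperature incubation followed. Third, further NADPH and then DTNB were added to start the reaction. Finally, TNB absorbance was monitored kinetically.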
* hit, by the source's call; ? = inconclusive; . = not tested or not shown; [ ] = dose if it differs, or a comment. Sampled rows, rich in hits. Any-hit rate of the full collection: about 12%.

SMILES	FMDV antiviral	Shiga inhibitor	Cycloheximide cs	Sm TGR inh
O=c1c(-c2ccc(Br)cc2)[n+]([O-])c2ccccc2n1OCc1ccccc1	-3.8%	18.7	-2.9	-5.1%
CCOc1cc2sc(N3CCC(C(=O)Nc4ccc(C)cc4C)CC3)nc2cc1Br	40.4%	.	.	-1.0%
C(#Cc1ccc(C#CCN2CCOCC2)cc1)CN1CCOCC1	-1.1%	-8.0	-2.4	-6.5%
COc1ccc(C(=O)Cn2c(C(=O)/C=C/c3ccccc3)nc3ccccc32)cc1	8.91µM*	-9.7	6.2	4.3%
COc1cccc(C(=O)Nc2c(C(=O)N3CCN(c4ccc(F)cc4)CC3)oc3ccccc23)c1	-11.3%	.	.	-8.8%
Cc1ccc(C(=O)N2CCC(N3CCN(Cc4ccc(F)cc4)C(=O)C3=O)CC2)cc1	6.2%	.	.	-5.8%
CCOC(=O)c1cc(-c2cccs2)[nH]n1	50.0%	60.2*	22.1*	0.8%
CC(=O)c1ccc(N2CCN(CC(=O)N(CC(C)C)c3c(N)n(CC(C)C)c(=O)[nH]c3=O)CC2)cc1	10.4%	-8.8	12.5*	2.7%
Cc1cccc(-c2nc3c(cnn3-c3ccccc3)c(=O)n2-c2cccc(Cl)c2)c1	11.6%	.	.	3.0%
CCCCN(CC)C(=O)c1cc2c(=O)n3ccccc3nc2n1C	20.4%	.	.	-19.9%
CC(C)(C)OC(=O)N1CCC(c2c(C(=O)NCCN3CCOCC3)cnn2-c2cccc(F)c2)CC1	-9.0%	.	.	-8.2%
Cc1ccc(CSc2cn(CC(=O)N3CCCCCC3)c3ccccc23)cc1	13.1%	.	.	31.4%
CN(C)c1ccc(-c2csc(C(O)(c3ccccc3)C(F)(F)F)n2)cc1 (stereo unspecified)	23.8%	.	.	.
CN(c1cccc(Cl)c1)S(=O)(=O)c1cccc(C(=O)Nc2ccc3c(c2)CCC3)c1	-11.0%	46.9*	30.0*	7.0%
N/C(Cc1cccs1)=N\OC(=O)COc1ccccc1	18.2%	33.2	22.4*	-1.7%
O=C(CCNS(=O)(=O)c1ccc2c(c1)CCN2C(=O)C1CC1)Nc1ccc(OC(F)(F)F)cc1	-2.0%	.	.	3.6%
Cc1ccc2ccc(C(Nc3ccccn3)c3ccccc3)c(O)c2n1 (stereo unspecified)	-2.8%	35.6	0.9	2.82µM*
CCCN1C(=O)/C(=C/c2ccc(N3CCOCC3)cc2)NC1=S	-15.6%	31.9	12.3	5.3%
COc1cccc(C(=O)N(Cc2ccco2)c2c(N)n(Cc3ccccc3)c(=O)[nH]c2=O)c1	-16.8%	.	.	44.7µM*
NC(=O)c1sc2nc(-c3ccccc3)ccc2c1N	67.0%	96.9*	35.1*	-21.4%
CCc1ccccc1Nc1nc(N)nc(COC(=O)c2cccn2C)n1	27.4%	45.8	30.5*	1.3%
COc1ccc(CN2CCOc3ccc(C(O)c4cccnc4)cc3C2)c(F)c1 (stereo unspecified)	-29.6%	.	.	.
Cc1cnc(-n2ncc(C(=O)NCC3COCCO3)c2C2CC2)nc1-c1cccs1 (stereo unspecified)	19.0%	.	.	.
O=c1cc(-c2ccncc2)oc2ccccc12	-7.4%	22.7	9.7	12.9%[11.4 µM]
CCN(CC(=O)Nc1cccc(C(C)=O)c1)S(=O)(=O)c1ccccc1	-11.1%	3.4	-1.7	?
SMILES	FMDV antiviral	Shiga inhibitor	Cycloheximide cs	Sm TGR inh
Cc1cc(=O)n2nc(N(C)CC(=O)NCc3ccccc3C)sc2n1	-23.3%	.	.	-1.0%
O=C(/C=C/c1cccs1)NNC(=O)c1cccc([N+](=O)[O-])c1	9.1%	.	.	.
CC(=O)N(C)c1ccc(NC(=O)Nc2ccccc2C)cc1	44.2%	81.5*	39.1*	3.4%
O=C(NCCc1ccc2c(c1)OCCO2)c1ccccn1	-13.4%	77.8*	41.8*	2.8%
O=C(CC1CC2CCC1C2)OCC(=O)c1c[nH]c2ccccc12 (stereo unspecified)	24.6%	148.0*	52.6*	15.5%
CCOc1ccc(NC(=O)C2Cc3ccccc3CN2S(=O)(=O)CC)cc1 (stereo unspecified)	38.2%	45.5	27.8	-9.5%
Oc1ccccc1C=NN1CCCCCC1	47.2%	.	.	.
CCOC(=O)c1cccc(NC(=O)c2cc(CN3CCOCC3)on2)c1	-19.0%	.	.	-0.5%
CCc1cccc(-n2nnc(-c3nsc(NC(=O)c4cccs4)n3)c2C)c1	23.0%	.	.	-1.2%
S=C(NCC1CCCO1)Nc1ccc(Cl)cc1 (stereo unspecified)	61.9%	56.1	15.9*	?
Cc1cc(C(F)(F)F)c2c(N)c(C(=O)Nc3c(Cl)cccc3Cl)sc2n1	-25.6%	.	.	15.2%
Nc1nc(-c2ccccc2)nc2sc3c(c12)CCCC3	-6.2%	123.6*	53.5*	0.1%
O=C(Nc1ncccc1O)c1cccc(S(=O)(=O)N2CCCc3ccccc32)c1	39.0%	.	.	-15.9%
O=C(NCc1ccccc1)c1cnc2n(c1=O)CCS2	-2.8%	-12.8	-2.7	-20.2%
O=C(Nc1nc2c(s1)CCCC2)c1ccc(S(=O)(=O)N2CCCc3ccccc32)cc1	?	11.4	10.3*	1.6%
